From PubChem BioAssay AID1159580 (chemical genetic matrix, 2015)
Where “and” joins values, the source holds several entries; their conditions need not be identical. Identical values can stand only once. Out of some 5,500 compounds screened, about 2,000 (36%) were called active. Roughly 18% stayed inconclusive and do not appear here. Rule as the data show it: active = normalized growth mostly below about 0.91 (no sharp cut-off); inconclusive = no clear call, values can overlap the other calls; inactive = mostly above about 0.92. The list shows a part of the results.

Test: chemical genetic growth profiling, strain panel (AID 1159580);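 also: tested at 20 µM; growth read once vehicle control cultures reached saturation at 30 °C; 1 = growth at the plate median or of vehicle wells; lower values mean less growth of the strain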
Conditions: S. cerevisiae deletion strains, growth OD

Measured: normalized growth

COC(=O)C[C@H]1C(C)(C)C2(O)OC34CC2C(=O)[C@]1(C)C3CC[C@]1(C)C4=CC(=O)O[C@H]1c1ccoc1 (some centres not stated)
inactive: locus YAL013W, strain DEP1, stronger effect = lower value 1.01 | locus YAL021C, strain ccr4, stronger effect = lower value 0.99 | locus YAL026C, strain drs2, stronger effect = lower value 0.998 | locus YAL030W, strain snc1, stronger effect = lower value 0.99 | locus YBL061C, strain skt5, stronger effect = lower value 0.999 | locus YBR009C, strain hhf1, stronger effect = lower value 1.01 | locus YBR021W, strain FUR4, stronger effect = lower value 0.976 | locus YBR023C, strain chs3, stronger effect = lower value 0.99 | locus YBR171W, strain sec66, stronger effect = lower value 0.973 | locus YBR229C, strain ROT2, stronger effect = lower value 1.01 | locus YBR231C, strain swc5, stronger effect = lower value 0.986 | locus YBR279W, strain paf1, stronger effect = lower value 0.998 | locus YCL011C, strain gbp2, stronger effect = lower value 0.978 | locus YCL016C, strain dcc1, stronger effect = lower value 1 | locus YCL029C, strain bik1, stronger effect = lower value 1.01 | locus YCL061C, strain MRC1, stronger effect = lower value 1.02 | locus YCL069W, strain vba3, stronger effect = lower value 0.977 | locus YCR088W, strain abp1, stronger effect = lower value 0.978 | locus YDL005C, strain med2, stronger effect = lower value 0.991 | locus YDL035C, strain GPR1, stronger effect = lower value 1 | locus YDL040C, strain nat1, stronger effect = lower value 0.973 | locus YDL074C, strain BRE1, stronger effect = lower value 1.01 | locus YDL101C, strain DUN1, stronger effect = lower value 1 | locus YDL134C, strain PPH21, stronger effect = lower value 1.01 | locus YDL185W, strain tfp1, stronger effect = lower value 1.01 | locus YDL192W, strain arf1, stronger effect = lower value 1.01 | locus YDR001C, strain nth1, stronger effect = lower value 0.991 | locus YDR069C, strain doa4, stronger effect = lower value 0.988 | locus YDR101C, strain arx1, stronger effect = lower value 1.01 | locus YDR137W, strain rgp1, stronger effect = lower value 1.03 | locus YDR150W, strain NUM1, stronger effect = lower value 0.993 | locus YDR159W, strain sac3, stronger effect = lower value 0.973 | locus YDR162C, strain NBP2, stronger effect = lower value 1.02 | locus YDR195W, strain ref2 0.963 | locus YDR297W, strain sur2, stronger effect = lower value 0.994 | locus YDR318W, strain mcm21, stronger effect = lower value 1 | locus YDR334W, strain swr1, stronger effect = lower value 0.975 | locus YDR335W, strain msn5, stronger effect = lower value 0.983 | locus YDR388W, stronger effect = lower value 1 | locus YDR392W, strain spt3, stronger effect = lower value 0.952 | locus YDR502C, strain sam2, stronger effect = lower value 0.994 | locus YEL003W, strain gim4, stronger effect = lower value 0.992 | locus YEL037C, strain rad23, stronger effect = lower value 0.98 | locus YEL061C, strain CIN8 (second series), stronger effect = lower value 0.972 | locus YER015W, strain faa2, stronger effect = lower value 0.996 | locus YER016W, strain bim1, stronger effect = lower value 0.984 | locus YER110C, stronger effect = lower value 1.02 | locus YER111C, strain swi4, stronger effect = lower value 0.985 | locus YER155C, strain BEM2 (second series), stronger effect = lower value 0.993 | locus YER155C, strain BEM2, stronger effect = lower value 0.992 | locus YER167W, strain BCK2, stronger effect = lower value 0.996 | locus YFR010W, strain ubp6, stronger effect = lower value 0.974 | locus YGL078C, strain dbp3, stronger effect = lower value 1.02 | locus YGL086W, strain mad1, stronger effect = lower value 0.99 | locus YGL167C, strain pmr1, stronger effect = lower value 1 | locus YGL173C, strain kem1, stronger effect = lower value 0.988 | locus YGL227W, strain vid30, stronger effect = lower value 0.983 | locus YGL240W, strain doc1, stronger effect = lower value 0.971 | locus YGL248W, strain PDE1, stronger effect = lower value 1.01 | locus YGL253W, strain hxk2, stronger effect = lower value 0.968 | locus YGR135W, strain pre9, stronger effect = lower value 1.01 | locus YGR252W, strain gcn5, stronger effect = lower value 1.05 | locus YHR013C, strain ard1, stronger effect = lower value 0.988 | locus YHR027C, strain rpn1, stronger effect = lower value 0.99 | locus YHR030C, strain SLT2, stronger effect = lower value 1 and 0.968 | locus YHR079C, strain IRE1 (second series), stronger effect = lower value 1.01 | locus YHR079C, strain IRE1, stronger effect = lower value 0.972 | locus YHR094C, strain hxt1, stronger effect = lower value 1.02 | locus YHR129C, strain ARP1, stronger effect = lower value 1 | locus YHR142W, strain chs7, stronger effect = lower value 0.975 | locus YHR200W, strain rpn10, stronger effect = lower value 1 | locus YIL066C, strain RNR3, stronger effect = lower value 1.01 | locus YIL073C, strain SPO22, stronger effect = lower value 1.01 | locus YIL125W, strain kgd1, stronger effect = lower value 1.01 | locus YIR030C, strain dcg1, stronger effect = lower value 1.01 | locus YJL092W, strain hpr5, stronger effect = lower value 0.98 | locus YJL095W, strain BCK1 (second series), stronger effect = lower value 0.988 | locus YJL095W, strain BCK1, stronger effect = lower value 0.982 and 0.98 | locus YJL115W, strain asf1, stronger effect = lower value 0.984 | locus YJL129C, strain trk1, stronger effect = lower value 1 | locus YJL134W, strain LCB3, stronger effect = lower value 1 | locus YJL154C, strain vps35, stronger effect = lower value 0.989 | locus YJL164C, strain tpk1, stronger effect = lower value 1 | locus YJL166W, strain qcr8, stronger effect = lower value 0.986 | locus YJL168C, strain set2, stronger effect = lower value 0.996 | locus YJL187C, strain SWE1 (second series), stronger effect = lower value 1.01 | locus YJL187C, strain SWE1, stronger effect = lower value 1.01
